# Reference: PubChem BioAssay
# A number with no mark means an inactive call. No rule for the calls is given here.
# Biological target: L-lactate dehydrogenase (Plasmodium falciparum (isolate CDC / Honduras)) (UniProt Q27743)
# Test: PfLDH activity inhibition – cell lysate, 3D7 strain, counter-screen for P. falciparum growth inhibition project (AID 2304);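 also: 0% = vehicle and 100% = reference inhibitor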
# Conditions: P. falciparum 3D7 crude extract, LDH APAD/NBT absorbance; at 2 µM; active compounds read high
# L-lactate dehydrogenase (Plasmodium falciparum (isolate CDC / Honduras)), sequence (Q27743 whole entry, looked up): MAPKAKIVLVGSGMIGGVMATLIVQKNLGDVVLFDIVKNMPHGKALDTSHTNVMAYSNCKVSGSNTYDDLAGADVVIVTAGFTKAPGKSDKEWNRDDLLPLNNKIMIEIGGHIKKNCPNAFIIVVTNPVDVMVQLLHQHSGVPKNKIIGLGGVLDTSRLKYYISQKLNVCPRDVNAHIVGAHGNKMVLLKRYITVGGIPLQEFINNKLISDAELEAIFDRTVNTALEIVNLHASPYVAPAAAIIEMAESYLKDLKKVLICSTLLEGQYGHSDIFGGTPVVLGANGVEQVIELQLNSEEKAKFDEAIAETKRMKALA
row,SMILES,inhibition [%]
1,Cc1nnsc1C(=O)Nc1ccc(-c2ccc(-c3nc4c(C)cccc4[nH]3)s2)cc1,2
2,O=C([C@@H]1CCCCN1c1ccc([N+](=O)[O-])c2ccccc12)N1CCN(c2ncccn2)CC1,5
3,O=C(/C=C/c1ccc(Cl)c(Cl)c1)NCCCCCN1CCCN(C(=S)Nc2cccc(Cl)c2)CC1,0
4,O=C(Nc1cccc(-c2cccc(-c3nc4ccc(C(F)(F)F)cc4[nH]3)c2)c1)c1csnn1,3
5,Cc1cc(CN2C(=O)C(c3ccccc3)(c3ccccc3)N=C2N)c(C(F)(F)F)o1,4
6,COc1ccc(-c2ccc(NC(=O)c3ccccc3)cc2)cc1CN1CCCN(C)CC1,3
7,COc1ccc2nccc(N3C[C@H]4C[C@@H]3CN4CCNCc3ccc4c(n3)NC(=O)CS4)c2n1,1
8,COc1ccc2ncc(OC)c(CCN3CC[C@@H](NCc4ccc5c(n4)NC(=O)CS5)[C@H](O)C3)c2n1,4
9,Cn1cncc1C(=O)Nc1cccc(-c2ccc(-c3nc4ccc(C(F)(F)F)cc4[nH]3)cc2)c1,1
10,Cc1c(-c2cccc(CNCCc3ccc(Cl)cc3)c2)cnc(N)c1C,-5
11,O=C(N[C@@H](Cc1ccccc1)C(=O)O)c1cc(-c2ccc(F)cc2)no1 (tested in a mixture with another compound),-3
12,O=C(NCCCCCN1CCC(c2c[nH]c3ccccc23)CC1)Nc1cccc(I)c1,-8
13,O=C(Nc1ccc(N2CCCCC2)c(Cl)c1)c1ccco1,-6
14,CC(C)C(C(=O)Nc1ccc2c(c1)OCO2)c1ccc(Cl)cc1 (configuration not stated),-7
15,CC(C)c1ncc(-c2ccncc2)c(C2CCC(CNC(=O)c3ccncc3)CC2)n1 (configuration not stated),4
16,O=S(=O)(NCCN1CCCC1)c1cccc(-c2cccc(CNCc3ccc(F)cc3)c2)c1,4
17,CCCC(C)NC(=O)c1cnn(-c2ccc(C(C)(C)C)cc2)c1OCc1ccc(Br)cc1 (configuration not stated),0
18,COC(=O)c1cccc(CNCc2cccc(-c3cccc(-c4nc5ccc(F)cc5[nH]4)c3)c2)c1,1
19,CCCCCN1CCC(NS(=O)(=O)c2cccc(C(=O)Nc3cccc(C(F)(F)F)c3)c2)C1 (configuration not stated),-5

row,SMILES,inhibition [%]
1,CCNc1cc(C(=O)N[C@@H](Cc2ccccc2)[C@H](O)CNC2(CCC(C)C)CC2)cc(N2CCCCS2(=O)=O)c1,2
2,COc1cc2nc(NC3CCN(Cc4ccccc4)CC3)nc(N)c2cc1OC,-2
3,CCN(CC)CCCNc1ncc2c(-c3ccc(NC(=O)Nc4cc(C(F)(F)F)ccc4F)c(F)c3)nn(C)c2n1,3
4,CN(C)CCOc1cc(NC(=O)Nc2ccc(Oc3ccccc3)cc2)ccc1I,4
5,COc1ccc(NC(=O)/C=C/c2ccc(-c3ccccc3)cc2)cc1N1CCN(C)CC1,6
6,CCc1c[nH]c2c(N3CCCS3(=O)=O)cc(C(=O)N[C@@H](Cc3ccccc3)[C@H](O)CNC(C)(C)CCCC(C)C)cc12,-2
7,O[C@H]1[C@H](OCc2ccc(-c3ccccc3)cc2)CC[C@@H]1N1CCCCC1,9
8,Cc1ccc(NC(=O)c2ccc(CN3CCCN(Cc4cccc(O)c4)CC3)cc2)cc1F,-2
9,CCNc1cc(C(=O)N[C@@H](Cc2ccccc2)[C@H](O)CNC2CCC(C(C)(C)C)CC2)cc(N2CCCC2=O)c1 (some centres not stated),-3
10,OC(COCc1ccc(-c2ccccc2)cc1)CN1CCCCC1 (configuration not stated),-1
11,Nc1ccc2nc(C=Cc3ccc(Cl)cc3)[nH]c2c1,1
12,CC(C)NCc1cccc(-c2ccc(NC(=O)c3ccc(F)cc3)cc2)c1,-1
13,CN(CCCc1c[nH]c2ccccc12)CCC1CCC(NC(=O)/C=C/c2ccc(Cl)c(Cl)c2)CC1 (configuration not stated),-3
14,Cc1c(-c2cccc(C(C)(C)NCCCN3CCCCC3)c2)cnc(N)c1C,-1
15,CC(CN(C)C)C(=O)Nc1cccc(-c2cccc(-c3nc4ccccc4[nH]3)c2)c1 (configuration not stated),-5
16,O=[N+]([O-])c1cccc(CNCC2CCN(Cc3ccc(Cl)c(Cl)c3)CC2)c1,4
17,NC(N)=NCCCN(Cc1ccccc1)c1ccccc1,-3
18,Cc1cc(=O)c(-c2ccc(OCc3ccc(OC(F)(F)F)cc3)cc2)c(C)[nH]1,3
